According to the supplement of paper PMC10338343:
± gives the standard deviation.

Tested on: EfPiwi piRISC loaded with L1MC piRNA (26 nt)
Assay: pre-steady-state target cleavage rate (min^-1); auxiliary factor: 500 nM Ephydatia muelleri Gtsf1; guide: L1MC piRNA 5'p-UAACUAAAUACUAUGCAAGCUGUAGG; MIWI and MILI are mouse PIWI proteins and EfPiwi is from a freshwater sponge; tags in brackets are library labels; higher = faster piRNA-guided slicing of the target
How it was run: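 A transcribed, DNA-blocked target RNA library […] was incubated at 33 °C for 0–8 or 0–960 min with 1 nM active affinity-purified piRISC carrying one synthetic guide, in HEPES–potassium acetate buffer with or without 500 nM GTSF1 partner protein. Uncleaved targets were then sequenced and normalised to depth and to weakly complementary targets. Data from three trials were pooled, with k3 capped at 0.0001 min^-1, and a burst-and-steady-state fit yielded the pre-steady-state cleavage rate.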

With UCCUGGAACAGCUAGCAUAGUAUUAAGUUA as the sequence, how does the “pre-steady-state target cleavage rate” value read?
Its value is 0.0146 ± 0.0061.

Which “pre-steady-state target cleavage rate” value does the source give for UCCUGGAUCAGCUUGCAUAGUAUUUAGUA here?
The value was 0.00808 ± 0.0034.

Which “pre-steady-state target cleavage rate” value does the source give for UCCUGGAUGUCCUUGCAUACUAUUUAGUUA here?
The value was 0.00333 ± 0.0024.

How did the “pre-steady-state target cleavage rate” value turn out when UCCUGGAUGAGCUUAGCAUAGUAUUUAGUUA was run?
Its value is 0.0344 ± 0.0086.

How did the “pre-steady-state target cleavage rate” value turn out when UCCUCCUACAGCUUGCUAAGUAUUUAGUUA was run?
The value was 0.00593 ± 0.0039.

Which “pre-steady-state target cleavage rate” value does the source give for UCCUGGAUGUCCGUGCAUAGUAUUUAGUUA here?
Its value is 0.00483 ± 0.0024.

For UCCUCGUUCAGCUUGCAUAGUAUUUAGUUA, which “pre-steady-state target cleavage rate” value is on record?
Its value is 0.104 ± 0.021.

With UCCUGGUACAGCUUGCAUAGUAUUUGGUUA as the sequence, how does the “pre-steady-state target cleavage rate” value read?
The value was 0.00525 ± 0.002.

Which “pre-steady-state target cleavage rate” value does the source give for UCCUCCUACAGCUUGCAUAGUAUUUUCUAA here?
Its value is 0.00565 ± 0.0036.

How did the “pre-steady-state target cleavage rate” value turn out when UCCUCCACAGCUUGCAUAGUAUUUAGUUA was run?
The value was 0.0564 ± 0.018.

With UCCUGGAUCAGCUUGCAUAGUAUUCAGUUA as the sequence, how does the “pre-steady-state target cleavage rate” value read?
The value was 0.00509 ± 0.0019.

How did the “pre-steady-state target cleavage rate” value turn out when UCCUGGUACAGCUUGCUUAGUAUUUAGUUA was run?
The value was 0.0165 ± 0.0049.

Which “pre-steady-state target cleavage rate” value does the source give for UCCUGGAACAGCAUGCUUAGUAUUUAGUUA here?
The value was 0.00591 ± 0.0025.

Which “pre-steady-state target cleavage rate” value does the source give for UCCUGGAACAGCUUGCAUACUAUUUAGUUA here?
Its value is 0.00571 ± 0.0014.

For “UCCUGCUACAGCUUGCAUAGUAUUUAGUUG [g2:g25:cont:t1G]”, which “pre-steady-state target cleavage rate” value is on record?
Its value is 0.00685 ± 0.0019.

For UCCUGGAACAGCUUUCAUAGUAUUUAGUUA, which “pre-steady-state target cleavage rate” value is on record?
Its value is 0.00631 ± 0.0025.

UCCUGCUACAGCUUGCAUAGUAUUUCAGUUA was tested. Which “pre-steady-state target cleavage rate” value did it give?
Its value is 0.00522 ± 0.0019.

For UCCUGGAUGUGCUUGUAUAGUAUUUAGUUA, which “pre-steady-state target cleavage rate” value is on record?
Its value is 0.0218 ± 0.0071.

Which “pre-steady-state target cleavage rate” value does the source give for UCCUGGAUCAGGUUGCAUAGUAUAUAGUUA here?
Its value is 0.00644 ± 0.0033.

How did the “pre-steady-state target cleavage rate” value turn out when UCCUGCUACAGCUUGCAUCGUAUUUAGUUA was run?
Its value is 0.0091 ± 0.0022.

For UCCUGCUACAGCUUGCAUAAUAUUUAGUUA, which “pre-steady-state target cleavage rate” value is on record?
The value was 0.00444 ± 0.0021.

For UCCUGGAACAGCUUCCAUUGUAUUUAGUUA, which “pre-steady-state target cleavage rate” value is on record?
The value was 0.00345 ± 0.0017.

For UCCUGGAACAGCUUGCAUAGUAUUUACUUA, which “pre-steady-state target cleavage rate” value is on record?
Its value is 0.00514 ± 0.0038.

With UCCUGGUACAGCCUGCAUAGUAUUUAGUUA as the sequence, how does the “pre-steady-state target cleavage rate” value read?
Its value is 0.00984 ± 0.0036.

With UCCUGGAACAGCUUGCAGAGUAUUUAGUUA as the sequence, how does the “pre-steady-state target cleavage rate” value read?
The value was 0.012 ± 0.003.

For UCCUGGAUGAGCGUUGCAUAGUAUUUAGUUA, which “pre-steady-state target cleavage rate” value is on record?
The value was 0.00582 ± 0.0034.

With UCCUGGAUCAGCUUGAAUAGUAUUUAGUUA as the sequence, how does the “pre-steady-state target cleavage rate” value read?
Its value is 0.0605 ± 0.015.

How did the “pre-steady-state target cleavage rate” value turn out when “UCCUGGAACAGCUUGCAUAGUAUUUAGUUA [g2:g23:cont:t1A]” was run?
The value was 0.0806 ± 0.018.

How did the “pre-steady-state target cleavage rate” value turn out when UCCUCCUACAGCUUGCAUAGUAUUUAGUUUA was run?
The value was 0.145 ± 0.039.

For UCCUGGUAGAGCUUGCAUAGUUUUUAGUUA, which “pre-steady-state target cleavage rate” value is on record?
The value was 0.0049 ± 0.0026.

How did the “pre-steady-state target cleavage rate” value turn out when UCCUCCUACAGCUUGCAUAGUUAUUUAGUUA was run?
The value was 0.00556 ± 0.0031.

For UCCUGGAUGUCCUAUGCAUAGUAUUUAGUUA, which “pre-steady-state target cleavage rate” value is on record?
Its value is 0.00508 ± 0.0022.

Which “pre-steady-state target cleavage rate” value does the source give for UCCUGGAACAGCUAGCAUAGUAAUUAGUUA here?
The value was 0.0062 ± 0.0028.

With UCCUCGUACACCUUGCAUAGUAUUUAGUUA as the sequence, how does the “pre-steady-state target cleavage rate” value read?
The value was 0.1 ± 0.029.

With UCCUGGAUCUCCUUGCAUAGUAUUUAGUUA as the sequence, how does the “pre-steady-state target cleavage rate” value read?
The value was 0.0227 ± 0.0066.

How did the “pre-steady-state target cleavage rate” value turn out when UCCUGGUACAGCUUGCAUAGUAUUUAGUAA was run?
Its value is 0.0108 ± 0.0041.

For UCCUCCUUCUGCUUGCAUAGUAUUUAGUUA, which “pre-steady-state target cleavage rate” value is on record?
Its value is 0.11 ± 0.028.

With UCCUCCUACAGCUUGCUUAGUAUUUAGUUA as the sequence, how does the “pre-steady-state target cleavage rate” value read?
Its value is 0.0424 ± 0.012.

How did the “pre-steady-state target cleavage rate” value turn out when UCCUGCUACAGCUUGCAUAGUAGUUUAGUUA was run?
The value was 0.00695 ± 0.0028.

For UCCUGCUACAGGAUGCAUAGUAUUUAGUUA, which “pre-steady-state target cleavage rate” value is on record?
Its value is 0.0191 ± 0.0043.
